Data from PubChem BioAssay (NCATS).
Results filed as inconclusive are left out. Calls of active or inactive are those of the source. Unless noted, calls come from the whole dose curve.

Legend:
[1] = qHTS for Inhibitors of the Functional Ribonucleoprotein Complex (vRNP) of Lassa (LASV) Arenavirus: LASV Primary Screen - GLuc reporter signal (AID 1347082; calls by dose curve; tested in HEK293 reporter line; note: nearly all actives have a fitted effect of over 60% in size)
[2] = qHTS for Inhibitors of the Functional Ribonucleoprotein Complex (vRNP) of Lassa (LASV) Arenavirus: Viability assay - alamar blue signal for LASV Primary Screen (AID 1347083; calls by dose curve; tested in HEK293 reporter line; note: nearly all actives have a fitted effect of over 80% in size)
[3] = qHTS for Inhibitors of the Functional Ribonucleoprotein Complex (vRNP) of Lymphocytic Choriomeningitis Arenaviruses (LCMV): Viability assay - alamar blue signal for LCMV Primary Screen (AID 1347085; calls by dose curve; tested in HEK293 reporter line; note: nearly all actives have a fitted effect of over 80% in size)
[4] = target: Nucleoprotein (Lymphocytic choriomeningitis virus (strain Armstrong)) (UniProt P09992); experiment: qHTS for Inhibitors of the Functional Ribonucleoprotein Complex (vRNP) of Lymphocytic Choriomeningitis Arenaviruses (LCMV): LCMV Primary Screen - GLuc reporter signal (AID 1347086); note: nearly all actives have a fitted effect of over 70% in size
Chain of Nucleoprotein (Lymphocytic choriomeningitis virus (strain Armstrong)) (P09992 whole entry, looked up): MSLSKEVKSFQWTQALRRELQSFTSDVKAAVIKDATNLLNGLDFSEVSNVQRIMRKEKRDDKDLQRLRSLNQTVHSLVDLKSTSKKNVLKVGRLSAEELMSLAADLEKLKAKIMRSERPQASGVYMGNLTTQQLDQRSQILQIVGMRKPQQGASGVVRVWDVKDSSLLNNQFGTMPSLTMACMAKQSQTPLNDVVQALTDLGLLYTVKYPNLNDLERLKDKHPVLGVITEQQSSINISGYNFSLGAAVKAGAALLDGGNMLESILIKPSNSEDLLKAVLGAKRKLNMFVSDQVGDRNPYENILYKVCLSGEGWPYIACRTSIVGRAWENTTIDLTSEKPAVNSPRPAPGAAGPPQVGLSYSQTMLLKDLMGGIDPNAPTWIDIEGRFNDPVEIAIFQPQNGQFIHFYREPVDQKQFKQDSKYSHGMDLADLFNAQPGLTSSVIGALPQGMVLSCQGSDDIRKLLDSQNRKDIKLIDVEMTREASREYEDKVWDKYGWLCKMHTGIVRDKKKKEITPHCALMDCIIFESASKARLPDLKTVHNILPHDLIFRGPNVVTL

Measured: Potency
Note: series mostly up to about 57 µM.

CC(=O)OCC(=O)NCCCOc1cccc(CN2CCCCC2)c1
inactive: all assays above

CC(=O)[C@@]1(O)CC[C@H]2[C@@H]3C[C@H](C)C4=CC(=O)CC[C@]4(C)[C@H]3CC[C@@]21C
inactive: all assays above

O=C(CCCN1CCC(O)(c2cccc(C(F)(F)F)c2)CC1)c1ccc(F)cc1
inactive: all assays above

c1ccc(CNCCNCc2ccccc2)cc1
inactive: all assays above

CC1=C(C(=O)OC(C)C)C(c2cccc([N+](=O)[O-])c2)C(C(=O)OC2CN(C(c3ccccc3)c3ccccc3)C2)=C(N)N1 (stereo not given)
inactive: all assays above

Cc1nc(C2CCCCC2)c(-c2ccc(S(N)(=O)=O)c(F)c2)o1
inactive: all assays above

C#C[C@]1(O)CC[C@H]2[C@@H]3[C@H](C)CC4=C(CCC(=O)C4)[C@H]3CC[C@@]21C
inactive: all assays above

O=C1OC(c2ccc(O)cc2)(c2ccc(O)cc2)c2ccccc21
inactive: all assays above

COCCc1ccc(OCC(O)CNC(C)C)cc1 (stereo not given)
inactive: all assays above

NCC(=O)O
inactive: all assays above

CCC(C)(C)c1ccc(CC(C)CN2C[C@@H](C)O[C@@H](C)C2)cc1 (stereo not given in full)
inactive: all assays above

Cc1c(N)c(=O)n(-c2ccccc2)n1C
inactive: all assays above

COC(=O)[C@@H](N)Cc1ccc(O)c(O)c1
inactive: all assays above

Cc1ncc([N+](=O)[O-])n1C
inactive: all assays above

CN(C)CCOc1ccccc1Cc1ccccc1
inactive: all assays above

CCCCCCc1ccc(O)cc1O
inactive: all assays above

CN1CCN(CCCN2c3ccccc3Sc3ccc(S(=O)(=O)N(C)C)cc32)CC1
inactive: all assays above

C[C@]12CCC(=O)C=C1CC[C@@H]1[C@@H]2C(=O)C[C@@]2(C)[C@H]1CC[C@]2(O)C(=O)CO
inactive: all assays above

Oc1ccc(/C=C/c2cc(O)cc(O)c2)cc1
inactive: all assays above

Cc1oc(-c2ccccc2)nc1CCC(=O)c1ccc(CC2SC(=O)NC2=O)cc1 (stereo not given)
inactive: all assays above

C[N+]12CCC(CC1)C(OC(=O)C(O)(c1ccccc1)c1ccccc1)C2 (stereo not given)
inactive: all assays above

CCOC(=O)COc1ccc2c(C)c(CCN(CC)CC)c(=O)oc2c1Cl
inactive: all assays above

NNC(=O)CP(=O)(c1ccccc1)c1ccccc1
inactive: all assays above

CCCCCCCCCCCCCCNCCO
inactive: all assays above

Cc1cccc(Nc2cc(Cl)nc(SCC(=O)O)n2)c1C
inactive: all assays above

CC(C)C(=O)OCc1cccc(OC(=O)[C@@H]2N3C(=O)[C@@H](NC(=O)Cc4ccccc4)[C@H]3SC2(C)C)c1
inactive: all assays above

CC1(C)CO[C@@H](CC(=O)O)CN1
inactive: all assays above

O=C1CC2(CCCC2)CC(=O)N1CCCCN1CCN(c2ncccn2)CC1
inactive: all assays above

CCN(CC)CCN
inactive: all assays above

CCCCN(CCN(CCCC)C(=O)N1CCOCC1)C(=O)N1CCOCC1
inactive: all assays above

C[C@H](O)C(=O)Nc1c(I)c(C(=O)NC(CO)CO)c(I)c(C(=O)NC(CO)CO)c1I
inactive: all assays above

O=C(CCCN1CC=C(n2c(=O)[nH]c3ccccc32)CC1)c1ccc(F)cc1
inactive: all assays above

COc1ccc2cc1Oc1ccc(cc1)C[C@H]1c3c(cc4c(c3Oc3cc5c(cc3OC)CCN(C)[C@@H]5C2)OCO4)CCN1C
inactive: all assays above

CCC(=O)c1ccc2c(c1)N(CCCN(C)C)c1ccccc1S2
inactive: all assays above

C[C@@H](O)[C@H]1C(=O)N2C(C(=O)O)=C([C@H]3CCCO3)S[C@H]12
inactive: all assays above

COc1ccc(-n2nc(CCC(=O)N(C)O)cc2-c2ccc(Cl)cc2)cc1
inactive: all assays above

Cc1cc(C(C)(C)C)c(O)c(C)c1CC1=NCCN1
inactive: all assays above

N[C@H]1CN(c2c(F)cc3c(=O)c(C(=O)O)cn(C4C[C@@H]4F)c3c2Cl)CC12CC2 (stereo not given in full)
inactive: all assays above

CC1=C(C)C(=O)C(CCCCC#CCCCC#CCO)=C(C)C1=O
inactive: all assays above

CCN(CCCCOC(=O)c1ccc(OC)c(OC)c1)C(C)Cc1ccc(OC)cc1 (stereo not given)
inactive: all assays above

C[C@]12CCC(=O)C=C1[C@@H]1C[C@@H]1[C@H]1[C@@H]3[C@@H]4C[C@@H]4[C@@]4(CCC(=O)O4)[C@@]3(C)CC[C@@H]12
inactive: all assays above

CN1CCCCC1CCN1c2ccccc2Sc2ccc(S(C)=O)cc21 (stereo not given)
inactive: all assays above

C/C(=C(/OCCOc1ccc(Cl)cc1)c1ccc(Cl)cc1Cl)n1ccnc1
inactive: all assays above

CN1CCN(c2cc3c(cc2F)c(=O)c(C(=O)O)cn3-c2ccc(F)cc2)CC1
inactive: all assays above

CCOC(=O)OC(C)OC(=O)[C@@H]1N2C(=O)[C@@H](NC(=O)[C@H](N)c3ccccc3)[C@H]2SC1(C)C (stereo not given in full)
inactive: all assays above

CN(CCCN1c2ccccc2CCc2ccccc21)CC(=O)c1ccc(Cl)cc1
inactive: all assays above

NC(CSCC(=O)O)C(=O)O (stereo not given)
inactive: all assays above

O=C(O)c1cccnc1Nc1cccc(C(F)(F)F)c1
inactive: all assays above

CCOC(=O)Cn1cccc1-c1nc(-c2ccc(OC)cc2)c(-c2ccc(OC)cc2)s1
inactive: all assays above

c1ccc(CCNc2nc(-c3ccccc3)cs2)cc1
inactive: all assays above

CCOC(=O)C(=O)CCc1ccccc1
inactive: all assays above

CCCC(C(=O)OCCN(CC)CC)(c1ccccc1)c1ccccc1
inactive: all assays above

O=C(NN1CCCC1)NS(=O)(=O)c1ccc(Cl)cc1
inactive: all assays above

O=C(O)CCNC(=O)c1ccccc1
inactive: all assays above

CC(=O)N(CC(O)CN(C(C)=O)c1c(I)c(C(=O)NCC(O)CO)c(I)c(C(=O)NCC(O)CO)c1I)c1c(I)c(C(=O)NCC(O)CO)c(I)c(C(=O)NCC(O)CO)c1I (stereo not given)
inactive: all assays above

NC(=O)C(=O)N/N=C/c1ccc([N+](=O)[O-])o1
inactive: all assays above

C=CCSCC1Nc2cc(Cl)c(S(N)(=O)=O)cc2S(=O)(=O)N1 (stereo not given)
inactive: all assays above

CN(C)CCN(Cc1ccccc1)c1ccccn1
inactive: all assays above

Cn1c(=O)c2c(ncn2CC2OCCO2)n(C)c1=O
inactive: all assays above
